MCF10A rereplic – A quantitative high throughput screen for small molecules that induce DNA re-replication in MCF 10a normal breast cells. MCF 10A DNA re-replication, Hoechst nuclear intensity, 48 h. Potency, µM (highest dose often 46.1 µM), without a hit: at the highest dose activity, positive = re-replication, actives largely listed as activators. hit rate 2.9% among 350,000. AID 624296, 2012; further: % of control where 0% means no effect; nearly all actives have a fitted effect of over 50% in size
SW480 rereplic – A quantitative high throughput screen for small molecules that induce DNA re-replication in SW480 colon adenocarcinoma cells | SW480 DNA re-replication, Hoechst DNA content imaging, 48 h | Potency, µM (doses to about 46.1 µM), for inactives: top-dose re-replication activation, hits mostly activators | hit rate 1.8% among 340,000 | AID 624297, 2012; further: % of control where 0% means no effect; nearly all actives have a fitted effect of over 55% in size
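Image-based DNA-content assay: after two days of treatment, nuclei were labelled with the DNA dye Hoechst and imaged, and hits were compounds raising the count of nuclei showing high fluorescence intensity.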
KB-3-1 cytotox – qHTS assay for MDR1-selective chemotherapeutics: Primary screen using the parental adenocarcinoma cell KB-3-1. hit rate 1.4% among 400,000. Potency, µM (top dose mostly 46.1 µM), actives largely listed as cytotoxic. KB-3-1 viability, CellTiter-Glo ATP luminescence, 72 h. AID 1347075, 2019; further: on the % scale 0 is the no-effect control and ±100 the full control effect; nearly all actives have a fitted effect of over 60% in size
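Screening of KB-3-1 cells (DMEM, 10% FBS, phenol-red free) ran from lowest to highest compound concentration; after 72 h at 37 °C viability was read luminescently and curves fitted.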
TSG101-PTAP inh – qHTS Assay for Iinhibitors of HIV-1 Budding by Blocking the Interaction of PTAP/TSG101; Tumor susceptibility gene 101 protein (Homo sapiens), Q99816; Fluorescence polarization, FITC-PTAP peptide / Tsg101 binding; Potency, µM (highest dose often 115 µM), for inactives: at the highest dose activity change, negative = inhibition, actives largely listed as inhibitors; 340,000 tested, under 10 active; active means well fitted inhibition curve with a large enough effect in the main read-out, with a control signal flat, not every such curve was filed as active; inconclusive means small, poorly fitted or top-dose-only effect, or effect the other way, or a change in a side signal; inactive means no such curve, though single readings can be large or run the other way; further: % of control where 0% means no effect
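Compounds were pin-transferred onto Tsg101 binding domain (10 uM final) in HEPES pH 7.5 buffer, then FITC-PTAP peptide was added at 50 nM final. After 20 min at RT, polarization reported peptide displacement across a qHTS concentration series.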
RGS4 inh – Inhibitors of Regulator of G Protein Signaling (RGS) 4: qHTS; hit rate 0.039% among 390,000; Transcreener GDP fluorescence polarization, RGS4-accelerated GTP hydrolysis; Potency, µM (titrated, usually from 114 µM), for the others: at the highest dose activity change, negative = inhibition, usual class: inhibitors; Regulator of G-protein signaling 4 (Homo sapiens), P49798; AID 504845, 2011; further: on the % scale 0 is the no-effect control and ±100 the full control effect; nearly all actives have a fitted effect of over 75% in size
Target sequence (P49798 whole entry, looked up): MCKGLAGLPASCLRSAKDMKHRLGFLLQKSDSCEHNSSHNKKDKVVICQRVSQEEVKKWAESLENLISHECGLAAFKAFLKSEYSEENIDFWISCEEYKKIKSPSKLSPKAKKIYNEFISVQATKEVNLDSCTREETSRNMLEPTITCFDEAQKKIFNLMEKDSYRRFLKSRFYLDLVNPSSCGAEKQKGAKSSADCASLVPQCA
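MLSMR compounds (23 nl, pin-transferred) preincubated 10 min at room temperature with a 500nM (2x) first reagent, then RGS4 at 900nM (2x) plus Transcreener GDP mix added; fluorescence polarization (620/688 nm) read before and after 90 min at 30 °C.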
KB-V1 MDR tox – qHTS assay for MDR1-selective chemotherapeutics: Primary screen using the drug-selected MDR subline cells KB-V1; Potency, µM (highest dose often 46.1 µM), actives largely listed as cytotoxic; hit rate 3.4% among 400,000; KB-V1 MDR cells viability, CellTiter-Glo, 72 h; AID 1347076, 2019; further: on the % scale 0 is the no-effect control and ±100 the full control effect; nearly all actives have a fitted effect of over 60% in size
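Compound-treated KB-V1 multidrug-resistant cells, 72 h, 37 degrees C; viability by CellTiter-Glo. Fitted qHTS curves give the values.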
An asterisk follows results filed as active; i = inactive; ? = inconclusive; / = not tested or not shown; [ ] = remark or other dose. Most compounds without a hit are left out; they make up all but 6.6% or so of the library. Unless noted, the call rests on the fitted dose curve; in most records, active means well fitted curve in the direction sought with a large enough effect; inconclusive means small, poorly fitted or top-dose-only effect, or another doubt; inactive means no such curve, though single readings can be large; an effect the other way counts as inactive or inconclusive. Potency means the concentration at half of the fitted maximal effect.

SMILES	MCF10A rereplic	SW480 rereplic	KB-3-1 cytotox	TSG101-PTAP inh	RGS4 inh	KB-V1 MDR tox
Cc1cc(C)c(S(=O)(=O)NCCc2cc3ccc(C)cc3[nH]c2=O)c(C)c1	/	/	i	/	-6%	i
CC(C)OCCCN1C(=O)c2[nH]nc(-c3ccccc3O)c2C1c1ccc(OCc2ccccc2)cc1 (stereo unspecified)	/	/	/	/	5%	/
C/C(=N\Nc1nc(Cl)c(Cl)cc1Cl)c1ccc(S(=O)(=O)NCc2ccco2)cc1	?	?	?	-3%	-36%	12µM*
Cc1ccc(N2C(=O)C3C(C2=O)C(C(=O)c2ccc(Cl)cc2)N2CCCC32)cc1 (stereo unspecified)	-13%	-3%	i	-4%	-20%[11.4 µM]	?
Cc1ccccc1OCc1nc2ccccc2c(=O)n1/N=C/c1c[nH]c2ccccc12	16µM*	?	i	2%	5%	i
Cc1ccccc1NC(=O)Cn1c(=O)n(Cc2ccco2)c(=O)c2cccnc21	/	/	i	/	5%	i
Cc1ccc2nc(SCc3cccc([N+](=O)[O-])c3)nc(C)c2c1	?	1%	i	-3%	17%	?
Cc1ccc(S(=O)(=O)c2c(Nc3ccc(C)c(C)c3)sc(C(=O)c3ccc4c(c3)OCO4)c2N)cc1	/	/	/	/	13%	/
CC(C)Nc1nc(Oc2ccc(Cl)cc2)cc(C(F)(F)F)n1	23µM*	8%	i	-3%	43%	i
COc1ccc([C@H]2CC(=O)C=C(c3cc(F)ccc3OC)C2)cc1	21µM*	?	?	-3%	4%	?
Cc1cc(Nc2ccc(O)cc2)n2c(nc3ccccc32)c1C#N	-24%	-20%[1.84 µM]	i	1%	17%	i
COc1cccc(NC(=O)CN(C)C(=O)c2cc(-c3cccc(Br)c3)nc3ccccc23)c1	13µM*	?	?	-1%	9%	?
COc1ccccc1C1c2c(-c3ccc(Cl)cc3)n[nH]c2C(=O)N1c1ccc(C)cc1 (stereo unspecified)	/	/	i	/	2%	26µM*
CCN(CC)c1ccc(/C=N/Nc2nc3ccccc3[nH]2)cc1	9.2µM*	21µM*	i	0%	-12%	i
CCc1ccccc1NC(=O)Nc1cnccn1	14%	-43%	i	-8%	19%	i
Cc1ccccc1-c1cccc([C@@H]2C[C@H]3[C@H](CON3C)CN2Cc2ccccc2)c1	18µM*	10%[9.22 µM]	i	0%	-12%	i
CCOC(=O)N1CCC(NC(=O)c2ccc3c(c2)N=C(C)c2c(C)ccc(C)c2S3)CC1	23%	7.3µM*	2.1µM*	0%	-8%	5.2µM*
CCOC(=O)c1c(-c2ccccc2)oc2ccc(N(C(C)=O)S(=O)(=O)c3ccc(C)cc3)cc12	/	/	?	/	-17%	?
COC(=O)c1cc(NC(=O)C(C)c2ccc(CC(C)C)cc2)ccc1O (stereo unspecified)	15µM*	?	i	-4%	-14%	i
CCCCC(CC)CNC(=O)CN1C(=O)CSc2ccc(S(=O)(=O)N3CCOCC3)cc21 (stereo unspecified)	/	/	/	/	22%	/
Cn1c2cc(S(C)=O)sc2c2cnn(Cc3cccc(O)c3)c(=O)c21 (stereo unspecified)	/	/	i	/	/	i
CC1CCCN(CCOCCOc2ccc(Cl)cc2Br)C1 (stereo unspecified)	23%	?	?	-7%	-49%	16µM*
CCc1cccc2c(C(O)(c3c[nH]c4c(CC)cccc34)c3c[nH]c4c(CC)cccc34)c[nH]c12	/	/	i	/	/	i
CCOc1ccc(CCNC(=O)c2cc3sc(CC)cc3n2C)cc1OCC	/	/	/	/	-5%	/

Screening results as filed in PubChem BioAssay.
